Reference: PubChem BioAssay (Tox21)
Several values for one entry are separate records, joined by “and”; a condition that tells them apart may be missing. Equal entries are not always repeated. Results filed as inconclusive are left out. Activity calls are given as the source filed them. Unless noted, calls follow the shape of the full dose curve.

Assays:
[1] = Nuclear factor erythroid 2-related factor 2/antioxidant responsive element (Nrf2/ARE) small molecule agonists: qHTS cell viability counter screen in human keratinocytes (AID 1919968; active = well fitted curve in the direction sought with a large enough effect in the repeat runs; an effect the other way counts as inactive or inconclusive; also: nearly all actives have a fitted effect of over 55% in size; also: potency is read from the fitted curve at half-maximal effect)
Outline: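 Fluorescence read-out from CellTiter-Fluor after 1 h at 37 C. Wells held HaCaT-derived ARE-luciferase reporter cells (1,500/well) treated 23 h with DMSO-dissolved compounds. Run in the same wells as the luciferase agonist read.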

[2] = target: Gonadotropin-releasing hormone receptor (Homo sapiens) (UniProt P30968); test: Human gonadotropin-releasing hormone receptor (GnRHR) small molecule agonists, calcium flux assay in GnRHR-HEK293 cells (AID 1920063); also: nearly all actives have a fitted effect of over 35% in size
Sequence of Gonadotropin-releasing hormone receptor (Homo sapiens) (P30968 whole entry, looked up): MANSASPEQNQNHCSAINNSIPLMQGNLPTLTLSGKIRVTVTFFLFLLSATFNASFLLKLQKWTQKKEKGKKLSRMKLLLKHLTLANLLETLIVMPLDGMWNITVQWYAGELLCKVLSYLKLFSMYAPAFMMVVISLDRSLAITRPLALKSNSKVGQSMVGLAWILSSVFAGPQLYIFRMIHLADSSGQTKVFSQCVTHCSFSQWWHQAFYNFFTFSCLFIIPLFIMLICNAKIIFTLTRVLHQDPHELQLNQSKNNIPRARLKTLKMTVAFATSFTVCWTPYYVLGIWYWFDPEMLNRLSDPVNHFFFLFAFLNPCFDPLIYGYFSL
Outline: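 Calcium-dye fluorescence, Ex/Em=480/540, recorded every 1 sec over 3 min after compound addition to GnRHR-HEK293 cells. Cells had been seeded 18 hours earlier and dye-loaded for 1 hour at 37 C. Fifteen concentrations, triplicates.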

[3] = target: KiSS-1 receptor (Homo sapiens) (UniProt Q969F8); test: Human kisspeptin (KISS1R) small molecule agonists, calcium flux assay in KISS1R-HEK293 cells (AID 1920064; active = well fitted curve in the direction sought with a large enough effect in the repeat runs; an effect the other way counts as inactive or inconclusive)
Sequence of KiSS-1 receptor (Homo sapiens) (Q969F8 whole entry, looked up): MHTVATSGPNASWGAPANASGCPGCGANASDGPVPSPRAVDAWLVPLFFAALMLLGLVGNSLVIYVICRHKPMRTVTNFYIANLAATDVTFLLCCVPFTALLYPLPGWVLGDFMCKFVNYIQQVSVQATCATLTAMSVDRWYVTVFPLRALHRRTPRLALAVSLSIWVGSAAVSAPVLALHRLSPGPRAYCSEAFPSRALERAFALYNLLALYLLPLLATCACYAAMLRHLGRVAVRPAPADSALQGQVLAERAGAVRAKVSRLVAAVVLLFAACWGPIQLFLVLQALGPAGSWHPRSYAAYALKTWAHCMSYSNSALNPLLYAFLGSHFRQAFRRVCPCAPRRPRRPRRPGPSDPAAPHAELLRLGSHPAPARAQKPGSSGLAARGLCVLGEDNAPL
Outline: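 Calcium flux read-out: kinetic fluorescence at Ex/Em=480/540, 1 s intervals over 3 min, after pin-tool compound addition to dye-loaded KISS1R-HEK293 cells. Fifteen concentrations, triplicates.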

[4] = G protein-coupled receptor (GPCR) small molecule agonists, calcium flux assay: HEK293 wild type cell line counter screen (AID 1920065)
Outline: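 Agonist mode; 18 h seeding at 37 C, 1 h dye load at 37 C; compounds pinned from DMSO, ATP as positive control; kinetic fluorescence 480/540 nm, 3 min, 1 s reads; 15 concentrations, triplicate.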

[5] = p53 small molecule agonists, cell-based qHTS assay with human liver microsomes (AID 1963577);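 also: p53 response element beta-lactamase reporter cells with liver microsomes plus NADPH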
Outline: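 In this qHTS, p53 response-element beta-lactamase cells receive test compound together with a microsome/NADPH activating system (0.5 mg/mL final each) and are incubated 16 h at 37 C before LiveBLAzer fluorescence detection.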

[6] = p53 small molecule agonists, cell-based qHTS assay with rat liver microsomes (AID 1963578); also: potency is read from the fitted curve at half-maximal effect
Outline: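 Agonist mode in p53RE-bla reporter cells, with compounds co-incubated 16 h at 37 C alongside 0.5 mg/mL rat liver microsomes and 0.5 mg/mL NADPH (final), followed by a 2 h LiveBLAzer detection step.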

[7] = p53 small molecule agonists, cell-based qHTS assay with human liver microsomes: qHTS cell viability counter screen (AID 1963579); also: nearly all actives have a fitted effect of over 45% in size; also: potency is read from the fitted curve at half-maximal effect
Outline: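 Metabolically activated exposure: compounds, human liver microsomes and NADPH (0.5 mg/mL final apiece) were added to p53RE-bla cells seeded 5 h earlier, left 16 h at 37 C, and then assessed for viability by CellTiter-Glo luminescence.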

[8] = p53 small molecule agonists, cell-based qHTS assay with rat liver microsomes: qHTS cell viability counter screen (AID 1963580); also: nearly all actives have a fitted effect of over 45% in size
Outline: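 Luminescent ATP readout (CellTiter-Glo, 30 min at room temperature) reports viability of p53RE-bla HCT-116 cells after 16 h at 37 C with test compounds under metabolic activation by rat liver microsomes and NADPH at 0.5 mg/mL final each.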

[9] = p53 small molecule agonists, cell-based qHTS assay: qHTS cell viability counter screen (AID 1963581); also: nearly all actives have a fitted effect of over 45% in size; also: potency is read from the fitted curve at half-maximal effect
Outline: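 Cytotoxicity read-out: ATP-based luminescence (CellTiter-Glo, 30 min RT) measured in the same wells as the p53 reporter assay, HCT-116 p53RE-bla cells, 16 h compound exposure at 37 C.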

[10] = p53 small molecule agonists, cell-based qHTS assay (AID 1963582; active = well fitted activation curve with a large enough effect in the signal ratio in the repeat runs, not every such curve was filed as active; the % refers to the signal ratio; also: potency is read from the fitted curve at half-maximal effect)
Outline: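 Fluorescence intensity read-out of a beta-lactamase reporter under a p53 response element. Cells were exposed to DMSO-dissolved compounds for 16 h at 37 C, then developed with FRET substrate for 2 h at RT.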

[11] = target: 5-hydroxytryptamine receptor 2A (Homo sapiens) (UniProt P28223); test: 5-hydroxytryptamine receptor 2A (HTR2A) small molecule antagonists, cell-based qHTS assay (AID 1963586); also: nearly all actives have a fitted effect of over 45% in size; also: potency is read from the fitted curve at half-maximal effect
Sequence of 5-hydroxytryptamine receptor 2A (Homo sapiens) (P28223 whole entry, looked up): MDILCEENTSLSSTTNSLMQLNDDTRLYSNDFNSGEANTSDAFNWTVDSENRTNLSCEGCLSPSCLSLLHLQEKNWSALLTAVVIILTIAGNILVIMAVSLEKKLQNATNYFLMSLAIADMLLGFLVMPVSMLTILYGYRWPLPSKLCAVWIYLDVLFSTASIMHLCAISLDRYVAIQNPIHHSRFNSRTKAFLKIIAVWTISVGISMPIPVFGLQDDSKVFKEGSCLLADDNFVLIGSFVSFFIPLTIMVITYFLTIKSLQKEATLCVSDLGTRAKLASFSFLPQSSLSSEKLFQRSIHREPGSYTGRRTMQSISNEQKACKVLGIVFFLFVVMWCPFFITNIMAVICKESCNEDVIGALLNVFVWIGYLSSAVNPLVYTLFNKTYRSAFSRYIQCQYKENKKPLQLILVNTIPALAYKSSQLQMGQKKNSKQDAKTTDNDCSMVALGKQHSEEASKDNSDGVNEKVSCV
Outline: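 CHO cells stably expressing human HTR2A were plated for 18 h at 37 C, then loaded with calcium dye for 1 h. Compounds were preincubated 5 min at room temperature before DOI (4 nM solution) was added. Kinetic fluorescence was read for 3 min.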

[12] = target: 5-hydroxytryptamine receptor 2A (Homo sapiens) (UniProt P28223); test: 5-hydroxytryptamine receptor 2A (HTR2A) small molecule agonists, cell-based qHTS assay (AID 1963587); also: nearly all actives have a fitted effect of over 30% in size
Outline: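 HTR2A-CHO cells, plated 18 h at 37 C/5% CO2, dye-loaded 1 h at 37 C; compounds in DMSO added by pin tool (agonist mode). Intracellular calcium flux read as kinetic fluorescence on FDSS over 2 min at 1 s intervals.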

[13] = target: Muscarinic acetylcholine receptor M1 (Homo sapiens) (UniProt P11229); test: Cholinergic receptor muscarinic 1 (CHRM1) small molecule antagonists, cell-based qHTS assay (AID 1963588); also: nearly all actives have a fitted effect of over 40% in size; also: potency is read from the fitted curve at half-maximal effect
Sequence of Muscarinic acetylcholine receptor M1 (Homo sapiens) (P11229 whole entry, looked up): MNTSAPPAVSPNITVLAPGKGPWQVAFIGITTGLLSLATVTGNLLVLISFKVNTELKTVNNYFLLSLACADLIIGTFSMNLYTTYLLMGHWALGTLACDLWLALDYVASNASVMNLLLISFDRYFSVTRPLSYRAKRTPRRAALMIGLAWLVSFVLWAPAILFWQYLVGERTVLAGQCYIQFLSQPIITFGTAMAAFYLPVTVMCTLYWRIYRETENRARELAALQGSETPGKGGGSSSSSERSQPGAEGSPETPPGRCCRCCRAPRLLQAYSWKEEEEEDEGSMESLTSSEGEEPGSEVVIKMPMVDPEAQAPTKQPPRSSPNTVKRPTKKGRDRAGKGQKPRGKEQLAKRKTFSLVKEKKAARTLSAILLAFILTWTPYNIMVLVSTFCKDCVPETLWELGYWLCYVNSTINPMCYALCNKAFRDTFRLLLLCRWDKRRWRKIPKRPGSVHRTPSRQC
Outline: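 Compounds were tested at 15 concentrations in three independent runs. Dye-loaded CHRM1-CHO cells were exposed 5 min at room temperature before stimulation by acetylcholine added at 50nM. Intracellular calcium was read kinetically on FDSS for 3 min.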

[14] = target: Muscarinic acetylcholine receptor M1 (Homo sapiens) (UniProt P11229); test: Cholinergic receptor muscarinic 1 (CHRM1) small molecule agonists, cell-based qHTS assay (AID 1963589); also: nearly all actives have a fitted effect of over 35% in size
Outline: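 Calcium flux read-out: kinetic fluorescence at 1 sec intervals after pin-tool compound addition to dye-loaded CHRM1-CHO cells (human M1). Agonist mode; 15 concentrations tested in triplicate independent runs.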

[15] = cAMP Responsive Elements (CRE) small molecule agonists, cell-based qHTS assay (AID 1963590)
Outline: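 Beta-lactamase reporter readout: LiveBLAzer B/G FRET substrate, 2 h at room temperature, added after 3 h compound treatment of CRE-bla HEK 293T cells at 37 C/5% CO2.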

[16] = target: Beta-2 adrenergic receptor (Homo sapiens) (UniProt P07550); test: Adrenergic beta2 receptor (ADRB2) small molecule antagonists, cell-based qHTS assay (AID 1963592); also: series mostly up to about 92 µM; nearly all actives have a fitted effect of over 50% in size
Sequence of Beta-2 adrenergic receptor (Homo sapiens) (P07550 whole entry, looked up): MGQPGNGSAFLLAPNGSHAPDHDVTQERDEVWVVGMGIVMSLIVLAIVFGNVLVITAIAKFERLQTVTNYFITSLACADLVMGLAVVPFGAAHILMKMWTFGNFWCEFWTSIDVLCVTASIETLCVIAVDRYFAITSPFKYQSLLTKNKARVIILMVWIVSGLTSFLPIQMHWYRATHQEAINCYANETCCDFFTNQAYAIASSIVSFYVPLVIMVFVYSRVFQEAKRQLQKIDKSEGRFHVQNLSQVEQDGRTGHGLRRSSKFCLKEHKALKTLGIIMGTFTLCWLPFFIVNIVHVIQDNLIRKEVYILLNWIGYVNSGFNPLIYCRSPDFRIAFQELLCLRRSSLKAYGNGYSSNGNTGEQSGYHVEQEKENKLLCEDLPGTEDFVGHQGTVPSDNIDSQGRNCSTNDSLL
Outline: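 Assay format: CHO-ADRB2 cells, 18-20hr seeding at 37C/5% CO2, then compound plus 1nM isoproterenol agonist mix for 0.5hr RT. Homogeneous time-resolved fluorescence cAMP detection after 1hr, expressed as 665/615 nm ratio.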

[17] = target: D(2) dopamine receptor (Homo sapiens) (UniProt P14416); test: Dopamine D2 receptor (DRD2) small molecule agonists, cell-based qHTS assay (AID 1963594); also: nearly all actives have a fitted effect of over 35% in size
Sequence of D(2) dopamine receptor (Homo sapiens) (P14416 whole entry, looked up): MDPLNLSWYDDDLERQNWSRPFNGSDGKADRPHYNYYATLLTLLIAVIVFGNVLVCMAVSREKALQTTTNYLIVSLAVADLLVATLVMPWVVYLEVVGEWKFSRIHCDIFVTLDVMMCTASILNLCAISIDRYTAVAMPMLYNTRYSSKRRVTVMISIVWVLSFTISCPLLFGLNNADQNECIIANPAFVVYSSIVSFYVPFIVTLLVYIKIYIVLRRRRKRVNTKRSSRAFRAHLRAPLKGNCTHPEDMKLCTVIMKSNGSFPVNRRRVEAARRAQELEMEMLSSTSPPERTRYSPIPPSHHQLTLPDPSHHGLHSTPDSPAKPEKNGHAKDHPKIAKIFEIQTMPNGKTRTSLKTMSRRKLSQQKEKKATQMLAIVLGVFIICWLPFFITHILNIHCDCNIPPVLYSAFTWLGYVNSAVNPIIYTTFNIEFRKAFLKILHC
Outline: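 HEK293 cells stably expressing DRD2 were cultured 24 h at 37 C, then given Ro20-1724 (0.1 mM final) and compounds for 10 min at room temperature. NKH477 (200nM) was then added for 30 min. cAMP was read by HTRF.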

[18] = target: D(2) dopamine receptor (Homo sapiens) (UniProt P14416); test: Dopamine D2 receptor (DRD2) small molecule antagonists, cell-based qHTS assay (AID 1963595; active = well fitted inhibition curve with a large enough effect in the signal ratio in the repeat runs, with a control signal flat; the % refers to the signal ratio)
Outline: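 Cells were plated and grown for 24 h at 37 °C. Ro20-1724 (0.1 mM final) went in first, then compound for 10 min. NKH477 (200 nM) with quinpirole (12 nM) followed for 30 min at RT, then HTRF detection reagents for 1 h.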

[19] = cAMP Responsive Elements (CRE) small molecule antagonists, cell-based qHTS assay (AID 1963591; active = well fitted inhibition curve with a large enough effect in the signal ratio in the repeat runs, not every such curve was filed as active; the % refers to the signal ratio)
Outline: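 HEK293T CRE-bla; 18 h preincubation; compound pin-transfer; NKH477 0.25 uM final, 3 h, 37 C; LiveBLAzer FRET substrate 2 h RT.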

[20] = target: Beta-2 adrenergic receptor (Homo sapiens) (UniProt P07550); test: Adrenergic beta2 receptor (ADRB2) small molecule agonists, cell-based qHTS assay (AID 1963593); also: potency is read from the fitted curve at half-maximal effect;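 as to activation: CHO cells stably overexpressing human ADRB2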
Outline: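 CHO cells stably over-expressing ADRB2 were plated overnight at 37C, then dosed with compounds plus a stimulation mix containing 100uM IBMX and 25uM Ro-20-1724 for 0.5hr at room temperature. cAMP was measured by HTRF competition, 1hr.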

Measured: Potency

O=[N+]([O-])c1ccccc1CCl
not listed: [19] | [20]
inactive: all other assays above

CC(O)C#N (stereo unspecified)
not listed: [10] | [13] | [16]
inactive: all other assays above

C[C@]12CC[C@H]3[C@@H](CCC4=CC(=O)CC[C@@H]43)[C@@H]1CC[C@@H]2OC(=O)CCc1ccco1
active: [13] 1.3 µM | [20] 2.98 µM
not listed: [10] | [15] | [16] | [17] | [18] | [19]
inactive: all other assays above

CC(C)COP(=O)(OCC(C)C)OCC(C)C
not listed: [7] | [12]
inactive: all other assays above

CC1CCC(C(C)C)C(OC(=O)c2ccccc2N)C1 (stereo unspecified)
active: [1] 30.2 µM | [6] 35.8 µM | [7] 35.8 µM | [9] 31.9 µM
not listed: [10] | [11] | [13] | [18] | [19] | [20]
inactive: all other assays above

CCOC(=O)N(C)C(=O)CSP(=S)(OCC)OCC
not listed: [8] | [13] | [19] | [20]
inactive: all other assays above

BrCC(Br)(Br)Br
not listed: [8] | [18] | [20]
inactive: all other assays above

CC1(C)[C@H](/C=C2\CCSC2=O)[C@@H]1C(=O)OCc1coc(Cc2ccccc2)c1
active: [11] 2.65 µM
not listed: [7] | [15] | [19] | [20]
inactive: all other assays above

Oc1ccc2ccc3cccc4ccc1c2c34
not listed: [6] | [16] | [17] | [19] | [20]
inactive: all other assays above

O=[N+]([O-])c1ccc(Nc2ccccc2)cc1
active: [1] 61.6 µM | [11] 16.9 µM and 16.8 µM
not listed: [9] | [10] | [14] | [15] | [18] | [19] | [20]
inactive: all other assays above

CCCCOC(C)=O
not listed: [9]
inactive: all other assays above

CC1(C(=O)Nc2ccc(O)c(Cl)c2Cl)CCCCC1
not listed: [8] | [12] | [14] | [15] | [19] | [20]
inactive: all other assays above

COc1cccc([C@@]2(O)CCCC[C@@H]2CN(C)C)c1
not listed: [9] | [11] | [12] | [13] | [14] | [19]
inactive: all other assays above

CCCCN(N=O)C(=N)N[N+](=O)[O-]
active: [10] 37.1 µM
not listed: [6] | [15] | [18] | [20]
inactive: all other assays above

CN1CCC(O)(c2ccc(F)cc2)C(C(=O)c2ccc(F)cc2)C1 (stereo unspecified)
not listed: [8] | [12] | [13] | [16]
inactive: all other assays above

CCC(C)c1cc(C(C)(C)C)cc(-n2nc3ccccc3n2)c1O (stereo unspecified)
not listed: [8] | [9] | [20]
inactive: all other assays above

CCCCCOC(=O)c1ccccc1C(=O)OCCCCC
not listed: [8] | [10] | [11]
inactive: all other assays above
